An excerpt weighted towards active compounds, which were near 1.5% of everything screened.
Coupling enz: qHTS Assay for Inhibitors of Fructose-1,6-bisphosphate Aldolase from Giardia Lamblia: Coupling assay counterscreen. coupling enzyme system counterscreen, AmpLite Red fluorescence. activity change, negative = inhibition, % at 58.2 µM, hits read low. 0.67% of 290,000 active. AID 2472, 2010; in the data active = activity change below about -30%
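Compounds tested against the coupling enzymes alone at 57.5 uM final; readout was AmpLite Red fluorescence (525/598 nm) after 20 min at RT.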
TrxR1 inh: qHTS Assay for Inhibitors of Mammalian Selenoprotein Thioredoxin Reductase 1 (TrxR1): qHTS. Thioredoxin reductase 1, cytoplasmic (Rattus norvegicus), O89049. recombinant rTrxR1, NADPH fluorescence consumption, selenite substrate. Potency, µM (doses to about 114 µM), for the others: at the highest dose activity change, negative = inhibition, most hits filed as inhibitors. 1% of 390,000 active; also: potency is read from the fitted curve at half-maximal effect; nearly all actives have a fitted effect of over 65% in size
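Rat TrxR1 (90 nM in the dispensed reagent) was pre-reduced with 400 uM NADPH for 5 min at room temperature, then incubated with compound for 15 min. After 400 uM selenite was added, NADPH fluorescence (Ex 340/Em 450 nm) was followed for 8 min.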
Eya2 phos inh: qHTS Assay for Inhibitors of the Phosphatase Activity of Eya2; recombinant Eya2, OMFP fluorescence dephosphorylation (OMFP is methylfluorescein phosphate); Potency, µM (titrated, usually from 76.9 µM), for inactives: top-dose activity, negative = inhibition, hits mostly inhibitors; 0.006% of 330,000 active; also: potency is read from the fitted curve at half-maximal effect
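Eya2 (0.2 uM) preincubated 10 min at ambient with compound, then OMFP substrate added at 50 uM; 10 min reaction in 50 mM HEPES pH 7.5, 50 mM NaCl, 5 uM MgCl2, 0.05% BSA, 1 mM DTT. Fluorescence read at Ex 485/Em 525 nm.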
TrxR1 substrate: qHTS Assay for Substrates of Mammalian Selenoprotein Thioredoxin Reductase 1 (TrxR1): qHTS. Thioredoxin reductase 1, cytoplasmic (Rattus norvegicus), O89049. purified TrxR1 substrate turnover, NADPH consumption readout. Potency, µM (series often up to 114 µM), without a hit: at the top dose activity change, negative = substrate turnover. 0.01% of 390,000 active; also: potency is read from the fitted curve at half-maximal effect; nearly all actives have a fitted effect of over 50% in size
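Rat TrxR1, dispensed at 90 nM, was prereduced with 400 uM NADPH (final) for 5 min at ~22 deg C, then incubated with compound 15 min before 400 uM selenite. A first-read NADPH fluorescence drop versus no-compound background flagged substrates.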
mIDH1 inhibitor: qHTS for Inhibitors of mutant isocitrate dehydrogenase 1 (IDH1): qHTS | Isocitrate dehydrogenase [NADP] cytoplasmic (Homo sapiens), O75874 | IDH1-R132H enzyme, NADPH consumption, diaphorase/resazurin fluorescence | Potency, µM (titrated, usually from 76.6 µM), for the others: at the top dose activity change, negative = inhibition, usual class: inhibitors | 0.093% of 390,000 active | AID 602179, 2012; also: potency is read from the fitted curve at half-maximal effect; nearly all actives have a fitted effect of over 65% in size
Target sequence (O75874 whole entry R132H, stated change not applied): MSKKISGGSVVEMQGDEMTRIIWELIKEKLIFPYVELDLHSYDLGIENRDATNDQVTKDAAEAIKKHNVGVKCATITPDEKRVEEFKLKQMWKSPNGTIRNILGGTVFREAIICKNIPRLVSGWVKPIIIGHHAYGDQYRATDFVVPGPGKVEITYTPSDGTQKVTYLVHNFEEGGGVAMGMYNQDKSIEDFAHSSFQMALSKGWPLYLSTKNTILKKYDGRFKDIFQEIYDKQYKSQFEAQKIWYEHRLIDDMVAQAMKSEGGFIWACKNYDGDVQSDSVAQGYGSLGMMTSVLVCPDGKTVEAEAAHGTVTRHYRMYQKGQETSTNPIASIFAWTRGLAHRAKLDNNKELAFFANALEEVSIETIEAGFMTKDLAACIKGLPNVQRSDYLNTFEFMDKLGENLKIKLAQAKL
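IDH1-R132H (0.5 ug/mL dispensed) in pH 7.5 Tris buffer was preincubated 30 min with compound, then given a substrate mix of 0.016 mM NADPH and 2 mM alpha-KG for 80 min at room temperature; remaining NADPH was read by diaphorase/resazurin fluorescence.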
The depositor's hits bear a star; ? = inconclusive; · = no result given; [ ] = dose if it differs, or a comment. Unless noted, calls follow the shape of the dose curve; as a rule, active = well fitted curve in the direction sought with a large enough effect; inconclusive = small, poorly fitted or top-dose-only effect, or another doubt; inactive = no such curve, though single readings can be large; an effect the other way counts as inactive or inconclusive. % is scaled to controls: 0 for no effect and ±100 for the full control effect.

SMILES	Coupling enz	TrxR1 inh	Eya2 phos inh	TrxR1 substrate	mIDH1 inhibitor
O=C(CC(c1ccco1)S(=O)(=O)c1ccccc1)c1ccc(F)cc1 (centres undefined)	1.1	50.1µM*	8.1%	8.0%	11.1%
COc1cccc2c1nc(C)c1cc(C)oc12	4.7	0.0%[11.4 µM]	-4.4%	-11.6%[11.4 µM]	3.8%
Cc1ccnc(Sc2ccc([N+](=O)[O-])cc2[N+](=O)[O-])n1	0.2	20µM*	-1.6%	6.1%	4.1%
COc1ccc(Nc2cc(C)c3c(O)cccc3n2)cc1	-30.2*	16.6%	0.1%	-2.7%	22.8%
Nc1cccc(-n2nnnc2CN2CCOCC2)c1	-30.9*	4.9%	3.3%	1.3%	6.9%
Cc1ccc(C)c(S(=O)(=O)Nc2cc(SCC(=O)O)c(O)c3ccccc23)c1	-53.2*	?	1.4%	-17.4%	0.6%
COc1cc(OC)c(NC(=O)c2noc3c2CSc2ccccc2-3)cc1Cl	·	7.08µM*	·	-5.6%	7.7%
COc1cc2c(cc1OC)-c1cc3cc(OC)c(OC)cc3c(=O)n1CC2	-0.3	·	·	·	·
COC(=O)[C@@H]1N2C(=O)[C@@H](NC(=O)C(C)Oc3ccccc3)[C@H]2SC1(C)C (some centres undefined)	·	-28.1%	·	-8.4%	·
CCOC(=O)C1=C(C)NC(C)=C(C(=O)OCC)C1c1c(F)c(F)c(F)c(F)c1F	·	?	-24.5%	23.7%[57.1 µM]	·
CCOc1ccc(C2=C(C(C)=O)Sc3nnc(C)n3N2C(C)=O)cc1	·	0.3%	·	3.6%	?
Nc1[nH]c(=O)nc2nnsc12	·	?	·	8.8%[0.0914 µM]	·
O=C(COC(=O)c1ccc(S(=O)(=O)N2CCCCC2)cc1)NCc1ccco1	1.1	21.6%[57.1 µM]	6.1%	6.7%[57.1 µM]	6.0%
Cc1cc(C)cc(NC(=S)Nc2cccc3cnccc23)c1	-36.1*	-8.8%[57.1 µM]	-4.4%	2.3%[57.1 µM]	14.0%
COc1ccc(/C=C/c2ccnc3ccccc23)cc1	·	16.4%	·	2.4%	·
Cc1cc(=O)n(CC(C)O)c(O)c1C#N (centres undefined)	-0.9	-15.5%[57.1 µM]	-12.1%	7.0%[57.1 µM]	9.4%
COC(=O)NC(/C(C(=O)OC)=C(\C)NCc1ccccc1)c1ccc2ccccc2c1 (centres undefined)	-14.3	·	·	·	·
O=C(CCN1CCC(c2ccccc2)C1)c1ccccc1 (centres undefined)	-1.1	?	-1.9%	5.7%[2.29 µM]	0.1%
CCN1CCN(C(c2ccccc2Cl)c2c(O)cc(C)n(CCOC)c2=O)CC1 (centres undefined)	·	10µM*	·	-2.2%[57.1 µM]	0.0%
CC(Oc1ccccc1)C(=O)N[C@@H]1C(=O)N2[C@@H]1SC(C)(C)[C@@H]2C(=O)OCc1ccccc1 (some centres undefined)	·	50.1µM*	·	0.7%	·
Nc1ccc2[nH]ncc2c1	-41.9*	-2.8%	-5.0%	66.2%	-3.0%
CCCCC/C=C\C/C=C\C/C=C\C/C=C\CCCC(=O)C(F)(F)F	-9.8	·	·	·	·
COc1ccc(C(Nc2ccccn2)c2oc(CO)cc(=O)c2O)cc1 (centres undefined)	-17.0	8.91µM*	3.7%	6.1%	3.4%
CC1=CN2C(=N)/C(=C/c3ccc([N+](=O)[O-])o3)C(=O)N=C2S1	-32.5*	2.51µM*	1.6%	-16.5%	-3.8%
O=C1CNC(=O)/C1=C\c1ccc(O)cc1	-0.9	20µM*	-2.4%	?	0.8%
CN(C)CCCN(C(=O)COc1ccccc1)c1nc2ccc(F)cc2s1	-1.0	-7.2%	-7.1%	-5.2%	-3.7%
COc1cc(C(=O)O/N=C2/C=C(C)C(=O)C=C2C)cc(OC)c1OC	-9.7	?	-8.5%	5.0%	1.2%
CCc1c(C)sc(NC(=O)c2cc(CC(C)C)on2)c1C#N	4.8	9.6%[57.1 µM]	4.3%	-3.3%[57.1 µM]	17.5%
O=C(NCc1ccc2c(c1)OCO2)c1nc(S(=O)(=O)Cc2ccccc2)ncc1Cl	·	11.2µM*	1.2%	2.7%	-4.3%
CC1CCN(C(=O)COC(=O)/C=C/c2ccc([N+](=O)[O-])cc2)CC1	·	0.6%	11.5%	0.8%	-7.1%
